Data: PubChem BioAssay AID2551 (National Center for Advancing Translational Sciences (NCATS), 2010)
Among all 310,000 compounds or so, about 17,000 (5.5%) were called active. Where a call stands in place of a potency, no number is given. About 11% were inconclusive and are not listed. Only a selection was taken, and actives are over-represented in it overall. A number with no mark means an inactive call. The call rests on the fitted dose curve; in most records, active means well fitted inhibition curve with a large enough effect; inconclusive means small, poorly fitted or top-dose-only effect, or effect the other way; inactive means no such curve, though single readings can be large or run the other way.

Target: Nuclear receptor ROR-gamma (Mus musculus) (UniProt P51450)
Test: qHTS for inhibitors of ROR gamma transcriptional activity; further: nearly all actives have a fitted effect of over 60% in size
Settings: Drosophila S2 Gal4-RORgamma UAS-luciferase reporter, 20 h; series mostly up to 53.6 µM
In short: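 ROR gamma transcriptional activity was tracked as Gal4-UAS luciferase output in stably transfected Drosophila Schneider cells, with compound added 1 hr before 700 uM copper sulfate induction and a 20 hr ambient-temperature incubation.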
Potency means the concentration at half of the fitted maximal effect.

Sequence of Nuclear receptor ROR-gamma (Mus musculus) (P51450 whole entry, looked up): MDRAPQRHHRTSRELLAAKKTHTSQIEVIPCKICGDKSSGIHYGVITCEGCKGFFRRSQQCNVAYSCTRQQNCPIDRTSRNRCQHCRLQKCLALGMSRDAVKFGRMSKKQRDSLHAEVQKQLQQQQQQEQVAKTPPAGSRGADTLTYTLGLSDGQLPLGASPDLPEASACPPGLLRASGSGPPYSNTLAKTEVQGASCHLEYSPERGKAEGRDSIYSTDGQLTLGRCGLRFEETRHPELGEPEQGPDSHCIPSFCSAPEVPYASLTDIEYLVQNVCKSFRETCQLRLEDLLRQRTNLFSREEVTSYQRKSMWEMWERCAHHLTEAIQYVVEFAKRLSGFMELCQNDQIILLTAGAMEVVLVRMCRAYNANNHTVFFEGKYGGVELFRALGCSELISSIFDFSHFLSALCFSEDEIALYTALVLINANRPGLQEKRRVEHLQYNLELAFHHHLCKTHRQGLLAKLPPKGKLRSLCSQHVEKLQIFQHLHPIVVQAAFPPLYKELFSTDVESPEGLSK

Row | Compound | Potency | activity change, negative = inhibition
1 | O=C(CSc1nnc(-c2ccccc2O)o1)NC1CCCCC1 | inactive | 
2 | Cc1cccc(C(=O)Nc2nnc(S(=O)(=O)N3CCCCCC3)s2)c1 | inactive | 
3 | O=C(NC(=S)Nc1ccc(S(=O)(=O)Nc2ncccn2)cc1)c1cccc(Br)c1 | inactive | 
4 | Cc1cc(C(=O)NCCc2ccc(Cl)cc2)c(C)o1 | inactive | 
5 | CCN(CC)C(=O)N(CC)Cc1ccccc1 | inactive | 
6 | CCC1=NN(C(=O)Cc2ccc([N+](=O)[O-])cc2)C(O)(c2ccc(Br)cc2)C1 (stereo unspecified) | 11.2 µM (active) | 
7 | CCOC(=O)C/C(C)=N\Nc1ccc([N+](=O)[O-])cc1[N+](=O)[O-] | inactive | 
8 | N=C1C(c2nc3ccccc3s2)=C(O)CN1NC(=O)c1ccc([N+](=O)[O-])cc1 | 2.82 µM (active) | 
9 | COc1ccc(NC(=S)N2CCc3cc(OC)c(OC)cc3C2)cc1 | inactive | 
10 | CCC(C)NC(=O)CCCc1ccccc1 (stereo unspecified) | inactive | 
11 | O=C(/C=C\NCC(=O)c1ccccc1)c1ccccc1 | inactive | 
12 | COc1ccc(Nc2nnc(C)c3ccccc23)cc1 | inactive | 
13 | CN(C)c1nc(=Nc2cccc(Cl)c2)ss1 | 0.398 µM (active) | 
14 | COc1cc2[nH]c(=S)n(Cc3ccc(F)cc3)c(=O)c2cc1OC | 1.78 µM (active) | 
15 | COc1ccccc1CNC(=O)[C@@H]1CCCN1C(=O)[C@@H]1Cc2ccccc2CN1C(=O)OC(C)(C)C | inactive | 
16 | Cc1ccc(N2C(=O)S/C(=C/c3cn(C)c4ccccc34)C2=O)cc1 | inactive | 
17 | CCOC(=O)c1c(-c2ccccc2)oc2cc(Br)c(O)cc12 | inactive | 
18 | O=C(Cc1ccc([N+](=O)[O-])cc1)N/N=C/c1ccco1 | inactive | 
19 | COc1cccc(C(=O)Nc2nnc(S(=O)(=O)N3CCOCC3)s2)c1 | inactive | 
20 | CC(C)C(=O)Nc1cccc(NC(=O)c2ccc([N+](=O)[O-])cc2Cl)c1 | inactive | 
21 | CNC(=O)c1[nH]cnc1C(=O)N[C@@H](CC(C)C)C(=O)OCc1ccccc1 | 10 µM (active) | 
22 | Cc1[nH]c2ccc(S(N)(=O)=O)cc2c1C |  | -1.39% [at 10 µM]
23 | Cc1cc(C)c(C#N)c(N2CCC(C(N)=O)CC2)n1 | inactive | 
24 | CC(=O)c1ccc(S(=O)(=O)N(C)CCCC(=O)N(C)Cc2ccccc2F)cc1 | inactive | 

Row | Compound | Potency | activity change, negative = inhibition
25 | COc1ccc(-n2c(C)csc2=S)cc1 | inactive | 
26 | NS(=O)(=O)c1ccc(NC(=S)N2CCCC2)cc1 | inactive | 
27 | Cc1cccc(C(=O)NNC(=O)CSc2nnc(C(C)C)n2C)c1 | inactive | 
28 | CN(Cc1ccccc1)CC(O)COc1ccc(CNCc2cc3ccccc3s2)cc1 (stereo unspecified) | inactive | 
29 | CCOc1ccccc1/C=N/Nc1nc2ccccc2o1 | 6.31 µM (active) | 
30 | CNC(=O)c1ccsc1NC(=O)c1ccc(S(=O)(=O)N2CCOCC2)cc1 | inactive | 
31 | CCn1c(SCC(=O)Nc2nc3ccc(OC)cc3s2)nnc1-c1ccoc1C | inactive | 
32 | O=C(C1CC(=O)N(C2CCCCC2)C1)N1CCN(c2ccccc2)CC1 (stereo unspecified) | inactive | 
33 | COc1ccccc1N1CCN(/N=C/c2ccc(O)cc2O)CC1 |  | -15.8% [at 1.91 µM]
34 | CCOC(=O)c1c(C)nc(-c2ccccc2)nc1NC(=O)C(C)C | inactive | 
35 | CCC(C)NC(=O)c1c(N)n(/N=C/c2cccs2)c2nc3ccccc3nc12 (stereo unspecified) | 10 µM (active) | 
36 | CCOc1cc(NC(=S)NCc2ccco2)c(OCC)cc1NC(=O)c1ccco1 | 1.12 µM (active) | 
37 | CCOc1ccc(NC(=O)c2nc(SCC)ncc2Cl)cc1 | inactive | 
38 | Cc1cc(S(=O)(=O)NCc2ccccn2)c(Cl)cc1Cl | 7.08 µM (active) | 
39 | C[C@@H]1CC[C@@]2(OC1)O[C@H]1C[C@H]3[C@@H]4CC=C5C[C@@H](O)[C@H](O)C[C@]5(C)C4CC[C@]3(C)[C@H]1[C@@H]2C (stereo partly specified) | inactive | 
40 | Cc1cc(Nc2ccccc2)nc(N)n1 | inactive | 
41 | COc1ccc(NC(=O)N2CCC(Cc3ccccc3)CC2)cc1 | inactive | 
42 | Cc1ccc(-n2c(-c3ccc(Cl)cc3)n[nH]c2=S)cc1 | 3.16 µM (active) | 
43 | Cc1ccc(C2SCC(=O)N2c2ccccc2)cc1 (stereo unspecified) | inactive | 
44 | N#Cc1ccc(/C=C2\CCn3c2nc2cc(C(=O)O)ccc2c3=O)cc1 | inactive | 
45 | Cn1c(-c2sc3cc(C(F)(F)F)cnc3c2-c2ccccc2)n[nH]c1=S | 2.82 µM (active) | 
46 | N#Cc1cccc(-c2nc3cnc(N4CCNCC4)nc3n(C3CC3)c2=O)c1 | 12.6 µM (active) | 
47 | COc1cc(NC(=O)CSc2ccc(-c3cccnc3)nn2)cc(OC)c1 | inactive | 
48 | O=C(CNC(=O)c1cccnc1)N/N=C/c1cccnc1 | inactive | 

Row | Compound | Potency | activity change, negative = inhibition
49 | COCCC(=O)N1CCC(Oc2ccc(C(=O)NCc3ccon3)cc2)CC1 | inactive | 
50 | Cc1ccc(OCC(=O)Nc2ccc(C(=O)O)cc2NC(=O)COc2ccc(C)c(C)c2)cc1C | inactive | 
51 | COc1cccc(CN(C)CC(O)COC(c2ccccc2)c2ccccc2C)c1 (stereo unspecified) | inactive | 
52 | CCN1CCN(c2sc(S(C)(=O)=O)nc2S(=O)(=O)c2ccc(Cl)cc2)CC1 | inactive | 
53 | Cc1ccc(S(=O)(=O)N/N=C(\c2ccccc2)C2CC2)cc1 | inactive | 
54 | CC(C)(C)Nc1c(-c2cccs2)nc2ccccn12 | 6.31 µM (active) | 
55 | CN(C)S(=O)(=O)c1cccc(NC(=O)Cc2ccsc2)c1 | inactive | 
56 | COc1ccccc1NC(=O)CN(c1ccccc1OC)S(=O)(=O)c1ccccc1 | inactive | 
57 | COc1ccc(CCNS(=O)(=O)c2cn(C)nc2C)cc1 | inactive | 
58 | O=C(CSc1nc(C2CC2)nc2ccccc12)Nc1cccc(O)c1 | inactive | 
59 | COc1ccc(O)c(/C=N/N=C/c2cccc([N+](=O)[O-])c2)c1 | inactive | 
60 | CC1(c2ccc3ccccc3c2)NC(=O)N(CC(N)=O)C1=O (stereo unspecified) | inactive | 
61 | CCOC(=O)C1=C(NC(=S)NC(=O)c2ccccc2)c2ccccc2CC1(C)C | 4.47 µM (active) | 
62 | CC(/C=C/c1ccccc1)=N\NC(=O)C1CC1(C)c1ccccc1 (stereo unspecified) | inactive | 
63 | CCn1c(Cc2ccc(OC)cc2)nnc1SCC(=O)Nc1ccc(N2CCOCC2)cc1 | inactive | 
64 | N#C/C(C(=S)Nc1ccccc1)=C1/NN=C(N2CCOCC2)N1c1ccccc1 | 1.26 µM (active) | 
65 | CCOc1ccccc1OCCCNCc1ccccc1 | inactive | 
66 | S=C(Nc1ccc(Br)cc1Cl)N1CCC2(CC1)OCCO2 | inactive | 
67 | COC(=O)C1=C(C)N(C)C(=S)NC1c1ccccc1 (stereo unspecified) | inactive | 
68 | S=c1nc(C23CC4CC(CC(C4)C2)C3)nc2sccn12 | 7.94 µM (active) | 
69 | COc1ccccc1NC(=S)NC(=O)C(C)C | 5.01 µM (active) | 
70 | COc1ccc(S(=O)(=O)NCC(=O)NC2CC2)cc1OC | inactive | 
71 | Cc1c(NC(=O)c2cccnc2)c(=O)n(-c2ccccc2)n1C | inactive | 
